Drawing on PubChem BioAssay AID1530 (NMMLSC, 2009), this text covers percent response for 50 compounds.

About 1,000 (0.34%) of roughly 290,000 compounds were called active. The sample holds actives, similar compounds and a random draw of the others, so the mix is not that of the screen. Unmarked numbers belong to inactive results. Cut-off read from the data, not from the text of the source: active = percent response above about 24% (passing the limit was not always enough); inactive = the rest.

The assay deals with MEKK2 (MAP3K2) mutant PB1 domain binding to MEK5, human. Briefly: MEK5 binding signal on mutant MEKK2 PB1, primary screen, biochemical, multiplex bead flow cytometry, Alexa488-MEK5 (AID 1530). The following applies: at 10 µM, hits give high values. For orientation: A flow cytometer gives signals particle by particle.
As for `CC(C)(c1ccccc1)c1ccc(OCCN)cc1`, the percent response is 0%. Next, `COc1ccccc1CCNC(=O)CSc1nnc2ccc(-c3cccnc3)nn12`: 6%; `CCOC(=O)C1=C(CN2CCc3ccccc32)NC(=O)NC1c1cc(C)ccc1C` (stereo not given): 5%; `O=S(=O)(Cc1nnnn1-c1ccc(Br)cc1)c1ccc(F)cc1`: 7%.

Take `CCCNC(=O)COc1coc(CN2CCN(Cc3ccccc3)CC2)cc1=O`: the percent response was 10%. On to `c1ccc2c(CSCc3nc4ccccc4[nH]3)cccc2c1`, for which the percent response is 1%. Next, `Cc1cccc(NC(=O)Cc2ccc(Br)cc2)n1`: 4%. As for `C/C(=N\NC(=O)c1ccc(NS(=O)(=O)c2cccs2)cc1)c1ccc2ccccc2c1`, the percent response is -4%.

With `Cc1cc2oc(=O)cc(CN3CCN(S(=O)(=O)c4cccs4)CC3)c2cc1C(C)C`, the percent response was 0%. As to `COc1ccc(-n2nc(C(=O)NCC(=O)N3CCCCCC3)c3ccccc3c2=O)cc1Cl`, the percent response is 6%. In the case of `CCOc1ccc(N/C=C/C(=O)c2ccccc2)cc1` it was 7%; in that of `COc1ccc(C)cc1N(C(=O)Cn1nnc(-c2ccc(C)o2)n1)C(C(=O)NC1CCCC1)c1ccncc1` (stereo not given), -2%. `Cc1ccc(C(=O)c2coc3ccc(O)c(CN(C)C)c23)cc1`: the percent response is 11%.

As to `COc1cc2c(cc1OC)C(C)N(S(=O)(=O)c1cnc(Cl)c(Cl)c1)CC2` (stereo not given), the percent response is 10%. Turning to `O=C(Nc1cccc(-c2cccc(Cl)c2)c1)C1CCN(C2CCC2)CC1`, the percent response is 14%. Next, `O=C(CC1NCCNC1=O)Nc1cc(Cl)cc(Cl)c1` (stereo not given): 2%; `O=C(CSc1ccc(-c2ccc(Br)cc2)nn1)NCC1CCCO1` (stereo not given): 6%.

Turning to `Cc1ccc(N(CC(=O)NC2CCCCC2)C(=O)CCCC(=O)Nc2ccccn2)c(C)c1`, the percent response is 1%. In the case of `O=C(Nc1cccnc1)c1cc(Cl)ccc1Cl` it was 28% (active). In the case of `O=C(CC1SCCNC1=O)Nc1ccc(Cl)cc1` (stereo not given) it was -10%.

Consider `O=[N+]([O-])c1ccc2nc(-c3ccccn3)[nH]c2c1`, for which the percent response was -17%. In the case of `Cc1ccc(S(=O)(=O)NCCCn2ccnc2)cc1C(=O)NC(C)C` it was 12%. `Cc1cccc(S(=O)(=O)N2CN(CC3CCCO3)c3nc4ccccc4nc32)c1` (stereo not given): the percent response was 1%. Take `CC1(C)Cc2ccccc2/C(=C/C(=O)c2ccccc2)N1`: the percent response was 3%. Next, `CCn1cc(CN2CCC(C(=O)Nc3cccc(-c4cccc(Cl)c4)c3)CC2)cn1`: 21%; `CN(C)CCCNC(=S)NCc1ccc(Cl)cc1`: 13%. Turning to `O=C(NC1CCCC1)C1CC(=O)N(c2ccc(F)cc2)C1` (stereo not given), the percent response is 0%.

In the case of `CC(=O)Nc1ccc(Nc2c3ccccc3nc3ccccc23)cc1`, the percent response is 3%.

Turning to `Cc1ccc2nc(-c3ccc(NC(=O)CN(C)S(=O)(=O)c4ccccc4)cc3)sc2c1`, the percent response is -5%. In the case of `CC1(C)C=Cc2c(ccc3c2OC[C@@H](c2ccc(O)cc2O)C3)O1`, the percent response was 2%. On to `CCOc1ccc2nc(N(CCCN(C)C)C(=O)c3ccc(C(=O)c4ccccc4)cc3)sc2c1`, for which the percent response is 19%.

For `COc1cccc2sc(N(CCCN(C)C)C(=O)CCS(=O)(=O)c3ccccc3)nc12`, the percent response was 6%. In the case of `C/C(=N\NC(=O)COc1ccc(C)cc1[N+](=O)[O-])c1ccc2c(c1)OCCO2` it was 1%; in that of `C#CCOCCOCCOCCNc1nc(N2CCN(C(=O)[C@H](C(C)C)n3cc(CCO)nn3)CC2)nc(N2CCN(C(=O)[C@H](C(C)C)n3cc(CCO)nn3)CC2)n1`, 2%. In the case of `CC(C)CC(=O)N1CCN(Cc2cccc(Cl)c2)CC1` it was 9%; in that of `O=C(OCc1cc(Cl)ccc1OC(F)F)c1cccnc1`, 152% (active); in that of `O=C(Nc1ccc(Cl)cn1)c1ccc2c(c1)OCCO2`, -5%. Next, `O=C(CCCN1C(=O)/C(=C/c2ccco2)SC1=S)Nc1ccccc1`: 0%; `Nc1ccc2nn(-c3ccc(Cl)cc3)nc2c1`: -4%.

`Cc1ccc(NC(=S)N(CCCN2CCCC2)Cc2cccn2Cc2ccc(Cl)cc2)cc1`: the percent response is 57% (active). For `C#CCOCCOCCOCCNc1nc(N2CCN(C(=O)[C@H](CCC(=O)O)n3cc(C(N)CO)nn3)CC2)nc(N2CCN(C(=O)[C@H](CCCCN)n3cc(C(N)[C@H](C)CC)nn3)CC2)n1` (stereo not given in full), the percent response was 3%. Turning to `COc1ccc(Cn2c(=S)[nH]c3cc(C(=O)N4CCCCC4)ccc3c2=O)cc1`, the percent response is -5%. In the case of `O=C(CC1SCCNC1=O)Nc1ccc(Cl)c(Cl)c1` (stereo not given), the percent response was 174% (active). With `Cc1cccc(NC(=O)Nc2cccc(Oc3c(F)c(F)c(F)c(F)c3F)c2)c1`, the percent response was 56% (active). Take `Cc1ccc2c(C)c(C(=O)N3CCN(c4ccncc4)CC3)oc2c1C`: the percent response was 30% (active). On to `O=C(OCc1cc2ccccc2[nH]c1=O)c1cccnc1`, for which the percent response is 8%. In the case of `CCCn1c(=N)n(CC(=O)c2ccc(Cl)c(Cl)c2)c2ccccc21` it was 29% (active).

As for `Cn1c(=NC(=O)CSCC(=O)N2CCOCC2)sc2ccccc21`, the percent response was 25% (active). With `Cn1c(=NC(=O)CSCC(=O)N2CCCCC2)sc2ccccc21`, the percent response is 28% (active). Consider `CCn1c(CNC(=O)c2cc(OC)c(OC)c(OC)c2)cc2cc(C)ccc21`, for which the percent response was -6%.
